PubChem BioAssay
Calls of active or inactive are those of the source.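 How the source made its calls, unless noted: active means compounds whose cell count with miR-34 switched on is under 0.7 times the count with it off; inactive means the rest.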 Where a SMILES comes first, the peptide text is derived from it.

Columns and labels:
[1] = sensitizers of A549 cells to miR-34 induction, primary screen, imaging, A549 dox-inducible miR-34, nuclei and caspase counts (AID 1347080); conditions: A549 miR-34 inducible, Hoechst nuclei count, 48 h
[2] = survival rescue of mitochondrial mutant cells in low glucose, primary screen, MELAS cybrids, Rieske KO mouse fibroblasts, CellTiter-Glo (AID 1508586;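 active means mean z-score across replicates of 1.96 or higher in either the MELAS or the Rieske mutant cell line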;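 further: z relative to plate mean and SD of compound and empty wells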)
[3] = stronger effect = lower value, cell number ratio, induced over uninduced
[4] = measured here: relative caspase fold change +Dox/-Dox
[5] = measured here: total cells with miR-34 induction, stronger effect = lower value
[6] = measured here: total cells without miR-34 induction
[7] = MELAS cybrid survival, CellTiter-Glo 48 h, stronger effect = higher value
[8] = Rieske KO mouse fibroblast survival, CellTiter-Glo 72 h
Further: test concentration not given here.

Compound	fold change [1, 3]	fold change [1, 4]	cell count [1, 5]	cell count [1, 6]	z-score [2, 7]	z-score [2, 8]
OC1CO[C@H]2C(O)CO[C@H]12 (stereo partly specified)	0.905 (inactive)	0.942	8830	9750	-0.254 (inactive)	-0.154
Cn1nc(C(C)(C)C)cc1C(=O)NC(Cc1cccc(Cl)c1)C(=O)NCC#N (stereo unspecified)	0.927 (inactive)	0.462	7540	8140	0.131 (inactive)	0.0966
COc1cc(C=CC(=O)O)ccc1O	0.929 (inactive)	0.764	7790	8380	-0.291 (inactive)	-1.2
Cc1c(O)cccc1C(=O)NC(CSc1ccccc1)C(O)CN1C[C@H]2CCCC[C@H]2CC1C(=O)NC(C)(C)C (stereo partly specified)	0.999 (inactive)	0.485	7710	7710	-0.177 (inactive)	-0.0438
O=C(c1ccc(F)cc1)N1CCCC(c2nc(-c3ccc(F)cc3)no2)C1 (stereo unspecified)	0.877 (inactive)	0.718	8270	9420	-0.287 (inactive)	-0.496
COC(=O)C1=COC(O)[C@@H]2C(CO)=CC[C@H]12 (stereo partly specified)	0.899 (inactive)	1	8660	9630	-0.314 (inactive)	-0.656
CCC(C)(C)C(=O)OC1CC(C)C=C2C=CC(C)C(CC[C@@H]3CC(O)CC(=O)O3)[C@H]21 (stereo partly specified)	1.33 (inactive)	0.766	2960	2220	1.26 (inactive)	-1.5
CCCN1CC(CSC)C[C@@H]2c3cccc4[nH]cc(c34)C[C@H]21 (stereo partly specified)	0.938 (inactive)	0.485	7000	7460	-0.0829 (inactive)	-0.225
CC(=O)O[C@@]1(C(C)=O)CC[C@H]2[C@@H]3CCC4=CC(=O)CCC4=C3C(c3ccc(N(C)C)cc3)C[C@@]21C (stereo partly specified)	1.04 (inactive)	0.797	6660	6380	-0.373 (inactive)	-0.0703
CC(=O)O[C@@]1(C(C)=O)CC[C@H]2[C@@H]3C=C(Cl)C4=CC(=O)C5CC5[C@]4(C)[C@@H]3CC[C@@]21C (stereo partly specified)	0.94 (inactive)	0.713	7720	8210	-0.351 (inactive)	0.528
CC(CCC(=O)O)C1CC[C@H]2[C@@H]3CC[C@@H]4CC(O)CC[C@]4(C)[C@H]3CC[C@]12C (stereo partly specified)	0.884 (inactive)	1.13	7640	8650	-0.0806 (inactive)	-0.272
CCN(CC)CCOC(=O)c1ccc(N)cc1Cl	0.9 (inactive)	1.29	9150	10200	-0.309 (inactive)	-0.153
C[C@@]12CCC3=C4CCC(=O)C=C4CC[C@H]3[C@@H]1CC[C@@]2(O)CC#N	0.908 (inactive)	0.868	7270	8010	-0.385 (inactive)	0.301
C=C1CCC(O)CC1=CC=C1CCC[C@]2(C)C(C(C)CCCC(C)C)CC[C@@H]12 (stereo partly specified)	0.915 (inactive)	0.845	8000	8740	-0.279 (inactive)	-0.0631
CC(C)C1C(=O)NC(CCCN=C(N)N)C(=O)NCC(=O)NC(CC(=O)O)C(=O)NC(Cc2ccccc2)C(=O)N1C (stereo unspecified)	0.841 (inactive)	0.758	304	361	0.703 (inactive)	-0.232
CC(=O)NC1C(N=C(N)N)C=C(C(=O)O)O[C@H]1C(O)C(O)CO (stereo partly specified)	0.903 (inactive)	0.622	9700	10700	-0.333 (inactive)	0.922
Cc1ccccc1CN1C2=NCCN2C(=O)C2=C1CCN(Cc1ccccc1)C2	0.955 (inactive)	0.31	8710	9120	-0.516 (inactive)	0.0586
Cc1onc(-c2ccccc2Cl)c1C(=O)NC1C(=O)N2C(C(=O)O)C(C)(C)S[C@@H]12 (stereo partly specified)	0.964 (inactive)	0.778	9670	10000	-0.365 (inactive)	0.485
COC1CC2CCC(C)[C@](O)(O2)C(=O)C(=O)N2CCCC[C@H]2C(=O)OC(C(C)CC2CCC(n3cnnn3)C(OC)C2)CC(=O)C(C)C=C(C)C(O)C(OC)C(=O)C(C)CC(C)C=CC=CC=C1C (stereo partly specified)	1.13 (inactive)	0.353	5100	4500	3.99 (active)	2.04
COC1C[C@H]2CCC(C)[C@@](O)(O2)C(=O)C(=O)N2CCCC[C@H]2C(=O)OC(C(C)CC2CCC(OP(C)(C)=O)C(OC)C2)CC(=O)C(C)C=C(C)C(O)C(OC)C(=O)C(C)CC(C)C=CC=CC=C1C (stereo partly specified)	1.07 (inactive)	0.835	4570	4270	0.709 (inactive)	1.92
CN1CC(=O)N2C(c3ccc4c(c3)OCO4)c3[nH]c4ccccc4c3C[C@@H]2C1=O (stereo partly specified)	0.882 (inactive)	0.922	6530	7410	-0.417 (inactive)	0.533
CCN=C1N[C@@H]2C(O)C(O)C(CO)O[C@@H]2S1 (stereo partly specified)	0.935 (inactive)	0.487	8710	9320	-0.533 (inactive)	-0.988
COC1O[C@H]2O[C@@]3(C)CC[C@H]4[C@@H](C)CC[C@@H]([C@H]1C)[C@@]24OO3 (stereo partly specified)	0.86 (inactive)	1.37	7410	8620	-0.241 (inactive)	0.578

Compound	fold change [1, 3]	fold change [1, 4]	cell count [1, 5]	cell count [1, 6]	z-score [2, 7]	z-score [2, 8]
CC(C)(O)C1CC[C@@](C)([C@@H]2C(O)C[C@@]3(C)[C@@H]4CC(OC5OC(CO)C(O)C(O)C5O)[C@H]5C(C)(C)C(OC6OCC(O)C(O)C6O)CC[C@@]56C[C@]46CC[C@]23C)O1 (stereo partly specified)	0.936 (inactive)	0.796	9300	9940	-0.378 (inactive)	0.478
CC1(C)S[C@@H]2C(NC(=O)Cc3ccccc3)C(=O)N2C1C(=O)O (stereo partly specified)	0.875 (inactive)	0.906	7910	9040	0.0178 (inactive)	-0.226
OCCOc1ccc(C(=C(CCCl)c2ccccc2)c2ccccc2)cc1	0.979 (inactive)	0.793	9190	9380	-0.333 (inactive)	-0.092
Fc1ccc(C(c2ccc(F)cc2)N2CCN(CC=Cc3ccccc3)CC2)cc1	0.899 (inactive)	0.978	7880	8760	-0.335 (inactive)	0.411
CC(C)c1cc(-c2ccc(F)c3ccccc23)nc(N)n1	0.949 (inactive)	0.444	7570	7980	-0.214 (inactive)	0.0729
CC(O)=C(C#N)C(=O)Nc1ccc(C(F)(F)F)cc1	0.904 (inactive)	1.22	7860	8690	-0.297 (inactive)	-0.28
CCCCCCCCCCCCCCCC(=O)OC1C(SC)OC(C(NC(=O)C2CC(CCC)CN2C)C(C)Cl)C(O)C1O (stereo unspecified)	0.883 (inactive)	0.558	9240	10500	-0.438 (inactive)	-0.237
CCCCc1ncc(C=C(Cc2cccs2)C(=O)O)n1Cc1ccc(C(=O)O)cc1	0.858 (inactive)	0.882	8440	9840	-0.00421 (inactive)	-0.115
COc1ccc2cc1Oc1ccc(cc1)C[C@@H]1c3c(cc4c(c3Oc3cc5c(cc3OC)CCN(C)[C@@H]5C2)OCO4)CCN1C	0.966 (inactive)	1.15	4290	4440	-0.206 (inactive)	-0.161
Nc1nc(Cl)nc2c1ncn2C1OC(CO)C(O)C1F (stereo unspecified)	1.03 (inactive)	0.719	1700	1650	0.651 (inactive)	-0.114
CCNc1nc(Nc2cc(F)c(C(=O)N3CCOCC3)cc2OC)ncc1C(F)(F)F	0.9 (inactive)	0.418	8080	8970	-0.325 (inactive)	-0.142
CC(=Cc1ccccc1)C=C1SC(=S)N(CC(=O)O)C1=O	0.909 (inactive)	0.759	8290	9130	-0.0963 (inactive)	0.707
CC(OC1OCCN(Cc2nn(P(=O)(O)O)c(=O)[nH]2)C1c1ccc(F)cc1)c1cc(C(F)(F)F)cc(C(F)(F)F)c1 (stereo unspecified)	1.01 (inactive)	0.443	5980	5920	-0.192 (inactive)	-0.0927
CC(=O)C1=C(O)C=C2Oc3c(C(C)=O)c(O)c(C)c(O)c3[C@]2(C)C1=O	0.866 (inactive)	1.11	5890	6800	-0.25 (inactive)	0.769
N#CC1C[C@@H]2C[C@H]2N1C(=O)C(N)C12CC3CC(CC(O)(C3)C1)C2 (stereo partly specified)	0.986 (inactive)	0.858	7460	7570	-0.404 (inactive)	0.586
Nc1nc(N)c2nc(-c3cccc(O)c3)cnc2n1	0.989 (inactive)	0.893	6340	6410	1.29 (inactive)	-0.0279
O=C(Nc1ccccc1Br)NC1CCN(c2ccc(C(F)(F)F)cn2)C1 (stereo unspecified)	0.944 (inactive)	0.559	9350	9910	-0.215 (inactive)	0.944
Cc1cc(CS(=O)(=O)c2ccccc2)cc(OCc2ccc(CN3CCCC3CO)cc2)c1 (stereo unspecified)	0.932 (inactive)	0.28	7820	8380	0.0407 (inactive)	0.831
CC[C@]1(O)C[C@H]2CN(CCc3c([nH]c4ccccc34)[C@@](C(=O)OC)(c3cc4c(cc3OC)N(C)[C@@H]3C45CCN4CC=C[C@@](CC)(C(OC(C)=O)[C@]3(O)C(=O)OC)[C@H]45)C2)C1 (stereo partly specified)	1.18 (inactive)	0.78	1480	1260	0.649 (inactive)	-0.168
COc1ccc(NS(=O)(=O)c2sc3ccc(Cl)cc3c2C)cc1N1CCNCC1	0.966 (inactive)	0.423	7390	7650	-0.345 (inactive)	-0.0807
COC(=O)C(Cc1ccccc1)NC(=O)C(N)CC(=O)O (stereo not drawn) (H-Asp-Phe-OMe; configuration not given here)	0.938 (inactive)	0.532	8220	8770	-0.285 (inactive)	-0.555
C[C@]12CCC(=O)C=C1CC[C@@H]1[C@H]2C(O)C[C@@]2(C)[C@H]1CC[C@@]2(O)C(=O)CO (stereo partly specified)	0.923 (inactive)	0.886	5230	5670	-0.31 (inactive)	-0.201
CCCC(NC(=O)C(C#N)=Cc1cccc(Br)n1)c1ccccc1 (stereo unspecified)	0.929 (inactive)	0.922	824	888	3.82 (active)	-1.38
